{"source": "paper PMC4552634", "about": "“A New Set of Chemical Starting Points with Plasmodium falciparum Transmission-Blocking Potential for Antimalarial Drug Discovery” (PLoS ONE, 2015)", "note": "The whole screen tested about 13,000 compounds, of which about 3,200 (25%) showed an effect of 50% or more. Some of the results follow.", "data": [{"system": "P. falciparum stage V gametocytes", "design": "BacTiter-Glo ATP luminescence viability of purified stage V gametocytes in 384-well plates, per cent inhibition versus DMSO", "settings": "48 h, 5 µM; inhibitor", "units": {"% Inhibition": "%"}, "values": [{"smiles": "Cc1cc(NCCc2ccccc2)nc(NC(=NCC(=O)OC(C)(C)C)Nc2ccc(C(F)(F)F)cc2)n1", "note": "[TCMDC-138520]", "% Inhibition": -13.38}, {"smiles": "NCc1ccc(-c2ccccc2CNC2CCN(Cc3ccccc3)CC2)cc1", "note": "[TCMDC-140468]", "% Inhibition": 88.27}, {"smiles": "O=C(Nc1cccc(OC2CCN(Cc3ccccc3)CC2)c1)Nc1cccc([N+](=O)[O-])c1", "note": "[TCMDC-139544]", "% Inhibition": -4.381}, {"smiles": "O=C(NCCN1CCN(S(=O)(=O)c2ccc(OC3CCNCC3)c(Br)c2)CC1)c1ccc(Cl)c(Cl)c1", "note": "[TCMDC-141153]", "% Inhibition": 84.33}, {"smiles": "COc1ccccc1NC(=O)Nc1ccc(-c2ccc(-c3nc4ccc(C(F)(F)F)cc4[nH]3)cc2)cc1", "note": "[TCMDC-133202]", "% Inhibition": -7.674}, {"smiles": "CCOC(=O)c1ccc(NC(=O)c2ccccc2C(=O)O)cc1", "note": "[TCMDC-125804]", "% Inhibition": 12.67}, {"smiles": "FC(F)(F)c1ccc(-c2ccc(CNC3CCN(CCN4CCOCC4)CC3)cc2)cc1", "note": "[TCMDC-136025]", "% Inhibition": 39}, {"smiles": "CCOc1c(CNCCCNc2cc(=O)c3ccccc3[nH]2)cc(I)cc1OC", "note": "[TCMDC-139847]", "% Inhibition": -35.79}, {"smiles": "Cc1nc(-c2ccc(-c3ccc(C(=O)Nc4ccc(C(C)C)c(OCCN(C)C)c4)cc3)c(C)c2)no1", "note": "[TCMDC-138990]", "% Inhibition": -34.94}, {"smiles": "c1cc(-c2ccc(CNC3CC3)cc2)cc(-c2nc3ccccc3[nH]2)c1", "note": "[TCMDC-132538]", "% Inhibition": -44.27}, {"smiles": "COc1cc(NC(=O)Nc2ccc([N+](=O)[O-])cc2OC)c(OC)cc1Cl", "note": "[TCMDC-124366]", "% Inhibition": 14.63}, {"smiles": "CN1CCC[C@@H](Oc2cc3c(cc2Br)CCN3C(=O)Nc2ccc(-c3ccncc3)c(Cl)c2)C1", "note": "[TCMDC-139237]", "% Inhibition": -19.19}, {"smiles": "CC(CN(C)C)C(=O)Nc1ccc(-c2ccc(-c3nc4ccccc4[nH]3)s2)cc1", "note": "(stereo not drawn) [TCMDC-137100]", "% Inhibition": 21.36}, {"smiles": "CS(=O)(=O)Nc1cccc(-c2cnc3[nH]cc(-c4ccc(CN)cc4)c3c2)c1", "note": "[TCMDC-136218]", "% Inhibition": 33.32}, {"smiles": "CCN(CC)CCOc1ccc(C(O)(C#CC(O)(c2ccc(OCCN(CC)CC)cc2)c2ccc([N+](=O)[O-])cc2)c2ccc([N+](=O)[O-])cc2)cc1", "note": "(stereo not drawn) [TCMDC-137201]", "% Inhibition": 116.9}, {"smiles": "CC(C)CCN1CCC(Oc2ccc(NC(=O)c3ccc(F)cc3)cc2Cl)CC1", "note": "[TCMDC-133978]", "% Inhibition": 33.54}, {"smiles": "CN1CCCN(c2ccnc3cc4c(cc23)N(C(=O)c2ccccc2Cl)CC4)CC1", "note": "[TCMDC-140239]", "% Inhibition": 27.46}, {"smiles": "Cc1cc2nc(-c3ccc(/C=C/C(=O)NC4CCN(Cc5ccccc5)CC4)cc3)[nH]c2cc1C", "note": "[TCMDC-140434]", "% Inhibition": 78.1}, {"smiles": "CCS(=O)(=O)c1ccc(/C(=N/OC)c2ccc[nH]2)cc1", "note": "[TCMDC-139022]", "% Inhibition": -5.005}, {"smiles": "CCNc1cc(C)nc(Nc2ccc(NS(=O)(=O)c3cc(OC)ccc3OC)cc2)n1", "note": "[TCMDC-124953]", "% Inhibition": -19.07}, {"smiles": "COc1cc(Cc2cnc(N)nc2N)cc(OCCCCCC(=O)O)c1OC", "note": "[TCMDC-137677]", "% Inhibition": -23.13}, {"smiles": "Cc1cc(N(C)C)nc(Nc2ccc(NS(=O)(=O)c3ccccc3)cc2)n1", "note": "[TCMDC-124952]", "% Inhibition": 7.952}, {"smiles": "CNc1ccc(CNCc2ccc(-c3ccc(-c4nc5ccc(F)cc5[nH]4)cc3)cc2)cc1", "note": "[TCMDC-132980]", "% Inhibition": -78.33}, {"smiles": "c1csc(-c2nc(N3CCCCC3)ncc2-c2ccsc2)n1", "note": "[TCMDC-125370]", "% Inhibition": 9.865}, {"smiles": "Cc1nc2nc(N)nc(N)c2c(C)c1Cc1c(Cl)cccc1Cl", "note": "[TCMDC-137638]", "% Inhibition": 65.23}, {"smiles": "COc1cc(Cc2cnc(N)nc2N)cc(OCC(C)(C)C(=O)O)c1OC", "note": "[TCMDC-137887]", "% Inhibition": -9.297}, {"smiles": "Cc1nc2nc(N)nc(N)c2c(C)c1Cc1ccc(C(N)=O)cc1", "note": "[TCMDC-137641]", "% Inhibition": 15.14}, {"smiles": "Cc1ccc(NC(=O)c2cccc(CN3CCCN(Cc4cccc(O)c4)CC3)c2)cc1C", "note": "[TCMDC-135979]", "% Inhibition": 91.29}, {"smiles": "O=C(O)C(F)(F)F.c1cc(CNCCc2ccncc2)cc(-c2ccc(-c3nc4ccccc4[nH]3)s2)c1", "note": "[TCMDC-132842]", "% Inhibition": -14.4}, {"smiles": "NS(=O)(=O)c1ccc(CNC(=O)c2cnc3c(O)cccc3c2Nc2cccc(NC(=O)c3ccc(Cl)c(Cl)c3)c2)cc1.O=C(O)C(F)(F)F", "note": "[TCMDC-139608]", "% Inhibition": 34.02}, {"smiles": "Cc1cc(F)ccc1N(c1nc(-c2cc(Cl)ccc2Cl)cs1)C1CCNC1", "note": "(stereo not drawn) [TCMDC-136653]", "% Inhibition": 19.89}, {"smiles": "COc1ccc(C2CC(=O)C3=C(C2)NC(C)=C(C(=O)OC2CCCC2)C3c2cccc(O)c2)cc1OC", "note": "(stereo not drawn) [TCMDC-125638]", "% Inhibition": 22.13}, {"smiles": "N#Cc1cccc(NC(=O)NC2CCN(CCCCCNC(=O)/C=C/c3ccc(Cl)c(Cl)c3)CC2)c1", "note": "[TCMDC-135706]", "% Inhibition": -58.78}, {"smiles": "COc1cc2nc(N3CCC(CNC(=O)c4ccc(-c5cccc(C#N)c5)cc4)CC3)nc(N)c2cc1OC", "note": "[TCMDC-138730]", "% Inhibition": 76.59}, {"smiles": "COc1ccc(C2C(C(=O)Nc3ccccc3)=C(C)Nc3c(C(=O)Nc4ccccc4)cnn32)cc1", "note": "(stereo not drawn) [TCMDC-125284]", "% Inhibition": -13.81}, {"smiles": "COc1ccc(CC(=O)NC(CCCN2CCC(c3ccccc3)CC2)c2ccc(Cl)c(Cl)c2)cc1OC", "note": "(stereo not drawn) [TCMDC-141901]", "% Inhibition": -2.836}, {"smiles": "FC(F)(F)c1ccc2c(C=Cc3ccncc3)c[nH]c2c1", "note": "[TCMDC-137257]", "% Inhibition": 12.06}, {"smiles": "N#Cc1ccc(/C=C/C(=O)NCCCCCN2CCN(C(=O)Nc3ccc(Cl)c(C(F)(F)F)c3)CC2)cc1", "note": "[TCMDC-136098]", "% Inhibition": -6.45}, {"smiles": "Cc1cc(OCCCN=C(N)c2ccc3ccccc3c2)c(C(C)C)cc1Cl", "note": "[TCMDC-137527]", "% Inhibition": 57.09}, {"smiles": "CCCCCCC(C)c1cc(O)c2c(c1)OC(=O)CC2(CC)c1ccccn1", "note": "(stereo not drawn) [TCMDC-131681]", "% Inhibition": -3.085}, {"smiles": "CCN1CCN(c2cc(C)c3cc(NC(=O)c4ccc(N(CC)CC)cc4)ccc3n2)CC1", "note": "[TCMDC-125574]", "% Inhibition": 18.21}, {"smiles": "Cc1cccc2[nH]c(-c3cccc(-c4cccc(NC(=O)C(C)CN5CCN(C)CC5)c4)c3)nc12", "note": "(stereo not drawn) [TCMDC-137150]", "% Inhibition": 88.37}, {"smiles": "CCOc1ccc(-c2noc(-c3c[nH]c4ccccc4c3=O)n2)cc1", "note": "[TCMDC-125156]", "% Inhibition": 27.36}, {"smiles": "CCNc1cc(C)nc(Nc2ccc(NC(=O)c3ccc(OC)c(OC)c3)cc2)n1", "note": "[TCMDC-124987]", "% Inhibition": 8.373}, {"smiles": "Fc1ccc(-c2cncc(Nc3ccncc3)n2)cc1", "note": "[TCMDC-134499]", "% Inhibition": 21.35}, {"smiles": "Cc1ccc(C(=O)Cn2nc(-c3ccc(C)c(S(=O)(=O)N4CCCC4)c3)ccc2=O)cc1", "note": "[TCMDC-124704]", "% Inhibition": -26.21}, {"smiles": "Fc1ccc(CNc2ncc(-c3ccsc3)c(-c3nccs3)n2)cc1", "note": "[TCMDC-125372]", "% Inhibition": 57.46}, {"smiles": "CCC(CCON1C(N)=NC(N)=NC1(C)C)c1ccc(Cl)cc1", "note": "(stereo not drawn) [TCMDC-131710]", "% Inhibition": 30.1}]}]}
